PubChem BioAssay AID1259415 (National Center for Advancing Translational Sciences (NCATS), 2018)
Screen size: about 410,000 compounds; about 18,000 (4.4%) were called active. About 7% were inconclusive and are not listed. The full list was thinned out, with actives kept by preference. Unmarked numbers belong to inactive results. No stated cut-off is given here; in the data, active means activity change below about -60%; inconclusive means no clear call, values can overlap the other calls; inactive means above about -39%.

Assay: qHTS Assay for inhibitors of the human cytomegalovirus (HCMV)
Conditions: HFF cells, HCMV-luciferase reporter, 72 h; at 57.5 µM; hits give low values
Procedure, shortened: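 Cell-based, HFFs, 1000 cells/well, 16 h 37C; cpds in DMSO + HCMV-luc, MOI 1 PFU/cell; 72 h 37C; OneGlo luminescence after 5 min RT; norm. to buffer vs Salinomycin 10uM.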
On the % scale 0 is the no-effect control and ±100 the full control effect.

Compound	activity change, negative = inhibition
CCc1ccc(CNC(=O)c2cc3cc4ccc(OC)cc4nc3o2)cc1	-26.2%
Cc1ccccc1C(=O)Nc1cc(C)c(O)c(-c2nc3ccccc3o2)c1	-13.9%
CCN(CC)C(=O)CSc1nnc(C2CCCCC2)o1	18.8%
CCC(=O)N(Cc1cc2ccccc2[nH]c1=O)c1ccc(OC)cc1	18.3%
Cc1ccc(CSc2nc3ccsc3c(=O)n2CCC(C)C)cc1	-15.8%
CSc1ccc(C2C(C(=O)Nc3ccccc3)=C(C)Nc3nc4ccccc4n32)cc1 (centres undefined)	8.38%
Cc1ccc(C(=O)C[n+]2cc(-c3ccccc3)n3c2CCCCC3)cc1	-92.1% (active)
O=C(Nc1nnc(C2=COCCO2)o1)c1ccc([N+](=O)[O-])s1	-20.1%
Cc1cc(S(=O)(=O)N2CCOCC2)ccc1OCC(=O)Nc1cccc(C(F)(F)F)c1	-13.9%
O=C(CSc1ccccc1F)NC1CCS(=O)(=O)C1 (centres undefined)	-105% (active)
COc1ccc(-n2ccn(CC(=O)Nc3ccc(C)c(C)c3)c(=O)c2=O)cc1OC	-20.8%
C[C@H]1CN([C@@H](C)CO)C(=O)CCCn2cc(nn2)CO[C@@H]1CN(C)S(=O)(=O)c1ccccc1C#N	-5.79%
Cc1cccc(C(=O)Nc2ccc(S(=O)(=O)N3CCCCC3c3cccnc3)cc2)c1 (centres undefined)	-34.9%
NC(=O)CSc1nc2c(oc3ccccc32)c(=O)n1Cc1ccccc1	-22.4%
Nc1[nH]c(=S)nc2nc(-c3ccccc3)c(-c3ccccc3)nc12	-3.08%
CC1(c2nnc(Cc3ccccc3)o2)CC(c2ccccc2F)=NO1 (centres undefined)	4.15%
CSc1nc(=O)c2c(n1C)NC(=O)CC2c1ccccc1OC(C)C (centres undefined)	-11%
COc1ccc(-c2csc(NC(=O)c3ccc(N4C(=O)CCC4=O)cc3)n2)cc1OC	-70.7% (active)
O=C(COc1ccc(Cl)cc1)N(Cc1ccco1)Cc1ccco1	-22.5%
O=C1C=C(c2ccc(Cl)cc2)C(=O)N1Nc1ccccc1	-97.6% (active)
O=C(C1CC1)N1N=C(c2ccc(Br)cc2)CC1(O)C(F)(F)F (centres undefined)	10%
Cc1ccc(C)c(N2CCN(C(c3ccccc3)c3nnc(-c4ccccc4)o3)CC2)c1 (centres undefined)	20.2%
CCN(CCCNC(=O)c1ccc2c(c1)NC(=O)CN2C)c1cccc(C)c1	-95.1% (active)
COc1ccc(Cl)cc1S(=O)(=O)N1CCC(c2ccncc2)CC1	-32.1%

Compound	activity change, negative = inhibition
COc1ccc(S(=O)(=O)N2CCC(C(=O)N3CCCC3)CC2)cc1C	1.95%
COC(=O)c1ccc(COc2ccc(C#N)cc2)o1	-13.9%
Cc1ccc(NC(=O)CN2c3ccccc3S(=O)(=O)c3ccccc32)cc1F	18.3%
COc1ccc(-c2nc(S(=O)(=O)c3ccccc3)c(N3CCCCC3)o2)cc1	-14.3%
CC[C@]12c3[nH]c4cc(CCC(=O)N(C)C)ccc4c3CCN1C(=O)[C@@H](CC(=O)NCCCN(C)C)C[C@@H]2C(=O)N1CCN(C(=O)c2ccco2)CC1	-18.4%
CN(Cc1cccs1)C(=O)Cc1c[nH]c2ccccc12	26%
Cc1ccc(C)c(-n2c(SCC(=O)O)nc3sc4c(c3c2=O)CCCC4)c1	-26%
Cc1cccn2c(=O)c3cc(C#N)c(=NC(=O)c4cccnc4)n(CC4CCCO4)c3nc12 (centres undefined)	2.74%
Cc1nnc(SCC(=O)N(C(C)C)C(C)C)nc1C	-39.9%
CC(=O)NC(Cc1ccc(F)c(F)c1)C(=O)NC1CCN(c2nnnn2-c2ccccc2)CC1 (centres undefined)	-16%
CN(C(=O)CCNC(=O)Cn1ccc2ccccc2c1=O)c1ccc(Br)cc1	9.17%
CC(C)OC(=O)c1ccc(COc2ccc3ccc(=O)oc3c2)o1	-15.4%
O=[N+]([O-])c1ccc(C=Nc2ccc(Cl)cc2Cl)s1	-103% (active)
Cc1ccc(SCC(=O)Nc2ccc3oc(-c4ccccc4F)nc3c2)cc1	68.8%
Cc1ccc(OCC(=O)Nc2ccc(Cl)c(-c3nc4ccccc4[nH]3)c2)cc1C	-26.2%
CCOC(=O)c1ccc(NC(=O)c2ncn(-c3ccccc3)n2)cc1	43.5%
CC1(c2cccc([N+](=O)[O-])c2)CC(C)(C)N(C(=O)c2ccccc2)c2ccccc21 (centres undefined)	-23.1%
Cc1[nH]c(=O)c(C(=O)/C=C/c2ccccc2)c2c1CCCC2	-104% (active)
COc1ccc(C(=O)C[n+]2ccc(C)cc2)cc1	72%
COc1ccc(S(=O)(=O)N2CC3ON=C(c4c(F)cccc4Cl)C3C2)cc1OC (centres undefined)	-7.48%
Cc1ccc(OCC(O)CN2CCN(CC(O)COc3ccc(C)cc3Cl)CC2)c(Cl)c1 (centres undefined)	-4.14%
O=C(NC1=CC(=O)c2ccccc2C1=O)c1ccccc1	-66.1% (active)
CCN(C(=O)CSc1cccc[n+]1[O-])c1ccccc1	-32.1%
CC(/C=C/c1ccco1)=N/NC(=O)C1COc2ccccc2O1 (centres undefined)	27.4%

Compound	activity change, negative = inhibition
CCC(Sc1nnc(-c2ccc(OC)cc2)c(-c2ccc(OC)cc2)n1)C(=O)NC1CCCCC1 (centres undefined)	5.23%
Cc1ccc(-c2cn3cc(C)ccc3n2)cc1	-91.4% (active)
CCOc1ccccc1NC(=O)COc1ccc(S(=O)(=O)N2CCCC2)cc1	-21%
COc1ccc(C(CNCC(=O)Nc2ccccc2F)N(C)C)cc1 (centres undefined)	8.02%
COc1ccccc1C(=O)NC(=S)NC12CC3CC(CC(C3)C1)C2	-36.1%
O=C(NCc1cc(F)cc(C(F)(F)F)c1)C1CCC(=O)N(C2CCCC2)C1 (centres undefined)	8.32%
CC(=O)Nc1ccc(-c2ccnc3c2CC(C(=O)NC(C)C)O3)cc1 (centres undefined)	-16.6%
c1ccc2c(C[n+]3csc4ccccc43)cccc2c1	91.5%
Cc1ccccc1Nc1nn2c(=O)c3ccc(C(=O)NCCc4ccc(Cl)cc4)cc3nc2s1	-8.87%
O=C(COC(=O)c1ncc(Cl)c(Cl)c1Cl)NCc1ccccc1	11.2%
COC(=O)CCNc1ccc2c(c1)OCCO2	-79.1% (active)
COc1ccc(OC)c(NC(=O)CN2CCCN(Cc3cc(C)ccc3C)S2(=O)=O)c1	0%
CCCCC[C@H](C)N1C[C@@H](COCc2ccccc2)Oc2cc(N3CC[C@@H](N(C)C)C3)ccc2S1(=O)=O	-94.8% (active)
CNC(=O)CN1C(=O)c2cccnc2Sc2ccccc21	16.8%
Cc1ccc(OCC(=O)Nc2ccccc2Sc2ccc(Cl)cc2)c([N+](=O)[O-])n1	-14.6%
O=C(CN1CCN(S(=O)(=O)/C=C/c2ccccc2)CC1)NC(=O)NCc1ccco1	61.6%
CC1(C)OC(=O)C2=C(CC(CCc3ccccc3)OC2c2ccc(Cl)cc2)O1 (centres undefined)	7.29%
O=C(CSc1nc2ccccc2o1)N1CCN(c2ccccc2)CC1	-78.3% (active)
CCc1ccc(C(=O)C(C)OC(=O)CN2C(=O)NC3(CCCC3)C2=O)cc1 (centres undefined)	-31.9%
COc1ccc(NC(=O)COC(=O)CNC(=O)C2CCCCC2)cc1	16%
Cc1cc2c(cc1S(=O)(=O)CCC(=O)Nc1ccc(OC(F)(F)F)cc1)OCC(=O)N2	5.03%
C=CCOC(=O)C1=C[C@@H](c2ccc3c(c2)OCO3)C[C@@H](OCCCCO)O1	20.6%
Cc1cc(=O)c2cc(C(=O)Nc3cccc(C)c3C)ccc2[nH]1	-7.29%
COC(=O)c1ccc(S(=O)(=O)c2ccc(C(=O)OC)s2)s1	23.7%

Compound	activity change, negative = inhibition
N#Cc1nc(COc2ccc(-c3ccccc3)cc2)oc1NCc1cccnc1	-63.4% (active)
CSc1oc(-c2cccs2)nc1S(=O)(=O)c1ccc(Br)cc1	29.5%
CCc1ccc(C(=O)NNC(=O)C2CCN(c3ncnc4sc(C)c(C)c34)CC2)cc1	-65.2% (active)
CCn1cc(C(=O)N2CC=C(c3ccccc3)CC2)c(=O)c2ccc(C)nc21	-108% (active)
Cc1ccc(-n2ncc3c(=O)n(Cc4cccc(C(F)(F)F)c4)cnc32)cc1C	1.72%
CCNC(=O)c1cnn(-c2ccccc2)c1-c1ccccc1	-99.9% (active)
CCOc1ccc(CN2CCN(Cc3ccon3)CC2CCO)cc1 (centres undefined)	3.47%
COc1ccc(S(=O)(=O)N2CCN(C(=O)c3cccs3)CC2)cc1OC	1.26%
CCOC(=O)C1CN(S(=O)(=O)c2ccc(OC)cc2)c2cc(Cl)ccc2O1 (centres undefined)	-61.8% (active)
CC1CCN(c2ccc([N+](=O)[O-])c(SCCO)c2)CC1	-72.7% (active)
Cc1ccc(-c2ccc(CCC(=O)O)n2-c2ccc(C(N)=O)cc2)cc1	15%
Cc1cc(C(=O)COc2ccccc2[N+](=O)[O-])c(C)n1-c1cccc(S(=O)(=O)N2CCOCC2)c1	-89.3% (active)
CCc1ccc(NS(=O)(=O)c2ccc3[nH]cc(C(=O)NCCc4cccc(C)c4)c(=O)c3c2)cc1	93.7%
COc1ccc(CCNc2ncnc3onc(-c4ccc(Cl)cc4)c23)c(OC)c1	0.256%
CCc1nc(-c2cc(S(=O)(=O)N3CCN(c4ccc(OC)cc4)CC3)ccc2OC)no1	48.2%
O=C(c1ccco1)n1nc(-c2ccc(Cl)cc2)nc1NCc1ccccc1	-5.57%
Cc1ccc2c(c1)N(C(=O)Nc1ccc(Br)cc1F)CCO2	-2.87%
O=S1(=O)c2c(cccc2N2CCCC2)O[C@H](COCc2ccccc2)CN1C1CC1	-34%
O=C(Nc1ccc2nc(SCC(=O)N3CCc4ccccc43)sc2c1)c1ccccc1F	26.3%
COc1ccccc1CNC(=O)c1ccc(NC(=O)N2CC(C)Sc3ccccc32)cc1 (centres undefined)	-6.59%
COc1ccc(CCNc2ncnc3c2nnn3Cc2ccccc2)cc1	-95.1% (active)
O=C(Nc1c[nH]c(=O)[nH]c1=O)OCc1ccccc1	46%
